Source: PubChem BioAssay
Only some compounds are listed: those with a hit (about 4% of all), similar ones and a draw of the others.
KKLEB tox – counter-screen for CF NF-kB inhibitors: cytotoxicity; AID 602141; activity change (cytotoxicity), % at 5 µM; KKLEB CF airway cells viability, ATPlite luminescence, overnight; stronger effect = lower value; cells stimulated with P. aeruginosa culture filtrate; hit rate 0.36% among 360,000;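 active = corrected activity change at or below -50% at 5 µM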
HIF-2a inh – HIF-2a inhibition. inhibition, % at 18.8 µM. 786-0 RCC cells HIF-2a reporter, luciferase luminescence, overnight. AID 624352. hit rate 0.72% among 360,000;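 active = inhibition of the luminescence signal of 40% or more relative to plate controls, in a single-dose primary screen at 18.75 µM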
TROY NFkB inh – blocks TROY-dependent signaling in reporter cells. Q293 LMP1-TROYcd NF-kB luciferase reporter, 4 h. inhibition, % at 10 µM. hit rate 0.98% among 360,000;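 active = compounds whose plate-normalised and pattern-corrected inhibition of the luciferase reporter signal at the single screening dose is 50% or more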
TWEAK Fn14 block – blocks TWEAK-Fn14 interaction in a reporter cell assay; AID 1159606; TWEAK-stimulated Fn14 reporter cells, luciferase luminescence, 8 h; inhibition, % at 10 µM; hit rate 2% among 360,000; in the data active = inhibition above about 50%
CF NFkB inh – cystic fibrosis NF-kB activation inhibition; KKLEB NF-kB-GFP reporter, PAF-induced, GFP fluorescence overnight; inhibition, % at 5 µM; hit rate 0.86% among 360,000;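 active = at least 50% inhibition at 5 µM, scaled per plate between neutral and stimulator controls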;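 also: PAF is a Pseudomonas aeruginosa culture filtrate used as stimulus; plate controls were PAF-stimulated DMSO wells for no effect and unstimulated DMSO wells for full effect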
Peg3 promoter – reduces Peg3 promoter-driven luciferase expression in HeLa; hit rate 1.7% among 360,000; inhibition, % at 20 µM; HeLa PEG-Prom luciferase reporter, luminescence, overnight;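 active = inhibition of at least 50% at 20 µM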
An asterisk follows results filed as active.

Screening O=C(CN1CCN(C(=O)c2ccco2)CC1)Nc1ccc2c(c1)OCCO2 returned KKLEB tox 0.4, HIF-2a inh 19.7, TROY NFkB inh 52.6*, TWEAK Fn14 block 64.5*, CF NFkB inh 8.1 and Peg3 promoter -21.7.
O=C(CC(c1ccccc1)(c1ccccc1)c1ccccc1)N[C@@H](Cc1ccc(O)cc1)C(=O)O was read as KKLEB tox 7.1, HIF-2a inh 4.4, TROY NFkB inh -4.0, TWEAK Fn14 block -11.9, CF NFkB inh 0.0 and Peg3 promoter 1.4.
For CCOC(=O)c1c(CN2CCNCC2)nc2ccc(Cl)cc2c1-c1ccccc1 the results were KKLEB tox 0.7, HIF-2a inh -42.8, TROY NFkB inh 9.7, TWEAK Fn14 block 15.5, CF NFkB inh 44.5 and Peg3 promoter 105.9*.
O=C(Nc1cccc(Cl)c1)c1ccc(F)c(S(=O)(=O)N2CCN(c3ccccn3)CC2)c1 was read as KKLEB tox 8.2, HIF-2a inh -2.7, TROY NFkB inh 33.0, TWEAK Fn14 block 59.4*, CF NFkB inh -5.9 and Peg3 promoter -67.2.
For Cc1cccc(/C=C2\CCC(=C3SCCCS3)C2=O)c1 the results were KKLEB tox -64.5*, HIF-2a inh 8.2, TWEAK Fn14 block 75.3*, CF NFkB inh -14.6 and Peg3 promoter 16.2.
`COc1ccc(Cl)cc1NC(=O)CCn1c(=O)oc2ccccc21` gave KKLEB tox 8.8, HIF-2a inh 4.2, TROY NFkB inh 6.0, TWEAK Fn14 block -16.0, CF NFkB inh -36.0 and Peg3 promoter 9.9.
`COc1ccc2nc(NC(=O)CN3CCN(C)CC3)sc2c1` gave KKLEB tox 0.0, HIF-2a inh -43.6, TROY NFkB inh 54.3*, TWEAK Fn14 block -6.4, CF NFkB inh -5.6 and Peg3 promoter -28.4.
For OC(CN1CCN(c2ccccn2)CC1)Cn1c2ccc(Cl)cc2c2cc(Cl)ccc21 (centres undefined) the results were KKLEB tox -7.4, HIF-2a inh 10.0, TROY NFkB inh -1.3, TWEAK Fn14 block 51.8*, CF NFkB inh 1.5 and Peg3 promoter 35.7.
C=CCNC(=S)Nc1cccc([N+](=O)[O-])c1 was read as KKLEB tox -10.3, HIF-2a inh -18.2, TROY NFkB inh -8.7, TWEAK Fn14 block 7.0, CF NFkB inh 0.2 and Peg3 promoter 3.0.
`COc1ccc(S(=O)(=O)N2CCCC(C(=O)NCC3CCCO3)C2)cc1Cl` (centres undefined) gave KKLEB tox -15.4, HIF-2a inh 15.3, TROY NFkB inh -7.1, TWEAK Fn14 block 9.2, CF NFkB inh -5.8 and Peg3 promoter 9.7.
Screening CCOc1ccc2c(c1)C(C)=CC(C)(C)N2 returned KKLEB tox 0.0, HIF-2a inh 0.4, TROY NFkB inh -3.7, TWEAK Fn14 block 34.5, CF NFkB inh 7.8 and Peg3 promoter 10.2.
For COc1ccc([C@H]2CC(=O)C=C(c3cc(Cl)ccc3C)C2)cc1 the results were KKLEB tox 10.7, HIF-2a inh 1.9, TROY NFkB inh -3.4, TWEAK Fn14 block 14.7, CF NFkB inh 10.7 and Peg3 promoter 20.3.
`CN(C)CCCN(C(=O)c1ccco1)c1nc2ccc(Br)cc2s1` gave KKLEB tox -13.5, HIF-2a inh -63.5, TROY NFkB inh -69.3, TWEAK Fn14 block -53.7, CF NFkB inh -8.7 and Peg3 promoter 50.8*.
For Cc1ccc(-c2nnc(Nc3ccccc3)o2)cc1 the results were KKLEB tox -47.9, HIF-2a inh 5.3, TROY NFkB inh 65.5*, TWEAK Fn14 block 93.7*, CF NFkB inh -34.6 and Peg3 promoter 20.2.
For CS(=O)(=O)Nc1cccc(NC(=O)c2cccc3c(-c4cccnc4)coc23)c1 the results were KKLEB tox -6.6, HIF-2a inh -18.2, TROY NFkB inh -2.2, TWEAK Fn14 block 15.4, CF NFkB inh -13.9 and Peg3 promoter 43.7.
O=C1/C(=C/c2ccccc2F)SC(=S)N1CCC(=O)N1CCCCC1CCO (centres undefined) was read as KKLEB tox 1.2, HIF-2a inh 4.0, TROY NFkB inh 5.0, TWEAK Fn14 block 8.4, CF NFkB inh -1.2 and Peg3 promoter 52.8*.
`COc1cccc(NC(=O)COC(=O)Cc2ccc(Cl)cc2)c1` gave KKLEB tox -1.4, HIF-2a inh -8.2, TROY NFkB inh -14.4, TWEAK Fn14 block -1.4, CF NFkB inh 10.2 and Peg3 promoter -6.2.
`Cc1cccc(-c2nnc(SCC(=O)NC3CC3)n2C)c1` gave KKLEB tox 5.8, HIF-2a inh -1.4, TROY NFkB inh 30.4, TWEAK Fn14 block -14.0, CF NFkB inh -13.7 and Peg3 promoter 11.6.
Screening O=C(N/N=C/c1cccc(Oc2ccc([N+](=O)[O-])cc2[N+](=O)[O-])c1)c1cncc(Br)c1 returned KKLEB tox -26.0, HIF-2a inh 2.3, TROY NFkB inh 59.0*, TWEAK Fn14 block 45.3, CF NFkB inh 3.1 and Peg3 promoter 20.9.
O=C(NC1CCCCC1)C(c1cccnc1)N(C(=O)CCl)c1ccc(F)cc1 (centres undefined) was read as KKLEB tox -37.1, HIF-2a inh 39.8, TROY NFkB inh 4.9, TWEAK Fn14 block 42.0, CF NFkB inh 46.5 and Peg3 promoter 68.6*.
Screening CC(=C/C(=O)O)/C=C/c1ccc([N+](=O)[O-])cc1 returned KKLEB tox -1.0, HIF-2a inh 5.1, TROY NFkB inh -32.2, TWEAK Fn14 block 35.2, CF NFkB inh -30.6 and Peg3 promoter 7.6.
Cc1cc(NC(=O)c2cc([N+](=O)[O-])cc([N+](=O)[O-])c2)no1 was read as KKLEB tox -0.3, HIF-2a inh 5.5, TROY NFkB inh -16.1, TWEAK Fn14 block 3.9, CF NFkB inh 2.6 and Peg3 promoter 8.3.
Screening N#C/C(=C\c1ccc(O)c([N+](=O)[O-])c1)c1nc2ccccc2s1 returned KKLEB tox -9.3, HIF-2a inh -149.4, TROY NFkB inh 50.2*, TWEAK Fn14 block 53.3*, CF NFkB inh 44.3 and Peg3 promoter -50.3.
Screening C=CC(=O)N1C/C(=C/c2ccc(F)cc2)C(=O)/C(=C\c2ccc(F)cc2)C1 returned KKLEB tox -68.8*, HIF-2a inh 82.0*, TROY NFkB inh 78.6*, TWEAK Fn14 block 105.9*, CF NFkB inh 90.9* and Peg3 promoter 106.9*.
For CSc1nc(=O)n2cccc(C)c2n1 the results were KKLEB tox 1.3, HIF-2a inh 16.6, TROY NFkB inh -18.3, TWEAK Fn14 block 10.3, CF NFkB inh -8.5 and Peg3 promoter 14.1.
For O=C(NCc1nc(-c2ccc(C(F)(F)F)cc2)no1)Nc1ccc(OC(F)(F)F)cc1 the results were KKLEB tox -28.8, HIF-2a inh 3.4, TROY NFkB inh 20.7, TWEAK Fn14 block 44.6, CF NFkB inh 32.8 and Peg3 promoter 73.7*.
`COC(=O)C(C)N1CCC(=O)c2ccccc2S1(=O)=O` (centres undefined) gave KKLEB tox -4.2, HIF-2a inh 0.5, TROY NFkB inh -5.9, TWEAK Fn14 block -2.9, CF NFkB inh 3.7 and Peg3 promoter 0.2.
